Laboratory results from PubChem BioAssay (EPA / NIEHS).
“And” between values parts separate entries of the source, which are not always exact repeats. Equal values may be shown once. Results filed as inconclusive are left out. Some structures have more than one record in an assay (separate samples or runs), and their calls can disagree. The source made the active and inactive calls. Rule for the calls: active = hit-call score of the fitted dose curve at least 0.9, where 1 is the maximum; inconclusive = response in the unintended direction; inactive = score below 0.9.

Molecular target: Cellular tumor antigen p53 (Homo sapiens) (UniProt P04637)
Test: TOX21_p53_BLA_p2_ratio: Tox21 HCT-116 p53 Agonism Beta-lactamase Assay, Ratio, Phase 2 (AID 2283592)
From the text: TOX21_p53_BLA_p2 is a cell-based, single-readout assay that uses HCT116, a human intestinal cell line, […] in a 1536-well plate.TOX21_p53_BLA_p2_ratio is an assay readout measuring reporter gene via receptor activity and designed using inducible reporter (beta lactamase induction) detected with GAL4 b-lactamase reporter gene. The signal is derived from the ratio of cleaved (ch2) to uncleaved (ch1) reporter gene substrate used as the measure of target activity.Data from the assay component TOX21_p53_BLA_p2_ratio was analyzed into 1 assay endpoint. This assay endpoint, TOX21_p53_BLA_p2_ratio, was analyzed in the positive analysis fitting direction relative to DMSO as the negative control and baseline of activity. Using a type of inducible reporter, gain-of-signal activity can be used to understand changes in the reporter gene as they relate to the gene TP53. Furthermore, this assay endpoint can be referred to as a primary readout, because this assay has produced multiple assay endpoints and this ratio serves a reporter gene function to understand target activity. To generalize the intended target to other relatable targets, this assay endpoint is annotated to the DNA binding intended target family, where the subfamily is tumor suppressor.
Thawing Method: Place 14 mL of pre-warmed thaw medium into a 15 mL of conical tub. Remove the vial of cells to be thawed from liquid nitrogen and thaw rapidly by placing at 37C in a water bath with gentle agitation for 1-2 minutes. Decontaminate the vial by wiping with 70% ethanol before opening in a biological safety cabinet. Transfer the vial contents drop-wise into 14 mL of thaw medium in a sterile 15-mL conical tub. Centrifuge cells at 900 rpm for 4 minutes and resuspend in thaw medium. Transfer contents to the T75 tissue culture flask containing Thaw Medium and place flask in a humidified 37C/5% CO2 incubator. Switch to growth medium at first passage.Propagation Method: Aspirate medium, rinse once in DPBS, add 0.25% Trypsin/EDTA and swirl to coat the cell evenly. Add an equal volume of Growth Medium to inactivate Trypsin after 2-3 minutes incubation at 37C. Centrifuge cells at 900 rpm for 4 minutes and resuspend in growth medium. Cell should be passage or fed at least twice a week.Assay Protocol: Harvest cells from culture in growth medium and resuspend in assay medium. 2.2 Dispense 4000 cells/5 uL/well into 1536-well black/clear bottom plates using a Multidrop dispenser. After the cells were incubated at 37C for 5 hours, 23 nL of compounds dissolved in DMSO were transferred to the assay plate by a PinTool resulting in a 217-fold dilution. Incubate the plates for 16 hours at 37C, 5% CO2. Add 1 uL of 6X LiveBLAzer FRET B/G (CCF4-AM) Substrate Mixture to each well using a BioRAPTR dispenser and incubate the plates at room temperature for 2 hours. Measure fluorescence intensity at 460 and 530 nm emission and 405 nm excitation by an Envision detector. Data is expressed as the ratio of 460nm/530nm emissions. Add 4 uL of Cell-titer Glo to each well using BioRAPTR and incubate the plates at room temperature for 2 hours. Measure fluorescence intensity by a VewLux plate reader.

Chain of Cellular tumor antigen p53 (Homo sapiens) (P04637 whole entry, looked up): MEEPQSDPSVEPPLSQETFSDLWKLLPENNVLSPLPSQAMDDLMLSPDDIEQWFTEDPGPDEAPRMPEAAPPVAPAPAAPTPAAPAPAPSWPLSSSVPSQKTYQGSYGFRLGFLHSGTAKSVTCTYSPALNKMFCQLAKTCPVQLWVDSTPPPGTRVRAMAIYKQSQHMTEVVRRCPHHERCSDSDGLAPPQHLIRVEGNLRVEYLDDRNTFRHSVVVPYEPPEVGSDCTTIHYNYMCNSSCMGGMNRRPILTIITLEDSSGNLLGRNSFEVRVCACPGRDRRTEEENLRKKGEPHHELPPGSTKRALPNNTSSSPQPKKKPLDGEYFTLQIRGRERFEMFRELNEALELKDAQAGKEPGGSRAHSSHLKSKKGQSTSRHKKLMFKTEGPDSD

| Compound | outcome | AC50 |
| --- | --- | --- |
| CC(C)(O)c1coc(S(=O)(=O)NC(=O)Nc2c3c(cc4c2CCC4)CCC3)c1 | inactive | – |
| O=c1n(CC2CO2)c(=O)n(CC2CO2)c(=O)n1CC1CO1 (stereo not given) | – | 19.6 µM (active) and 9.81 µM (active) and 20.5 µM (active) |
| C=CC(=C)CCC=C(C)C | inactive | – |
| CCOc1cccc(-n2cc(C(=O)N3CCN(c4cc(C(=O)O)c5ccccc5c4)CC3)nc2-c2ccc(C)cc2)c1 | – | 18 µM (active) |
| C1N2CN3CN1CN(C2)C3 | inactive | – |
| O=C(OC[C@H]1O[C@@H](OC(=O)c2cc(O)c(O)c(OC(=O)c3cc(O)c(O)c(O)c3)c2)[C@H](OC(=O)c2cc(O)c(O)c(OC(=O)c3cc(O)c(O)c(O)c3)c2)[C@@H](OC(=O)c2cc(O)c(O)c(OC(=O)c3cc(O)c(O)c(O)c3)c2)[C@@H]1OC(=O)c1cc(O)c(O)c(OC(=O)c2cc(O)c(O)c(O)c2)c1)c1cc(O)c(O)c(OC(=O)c2cc(O)c(O)c(O)c2)c1 | – | 12.9 µM (active) and 6.14 µM (active) |
| CCCCCCCCCCCCCCCO | inactive | – |
| C[C@](N)(Cc1ccc(O)c(O)c1)C(=O)O | inactive | – |
| CC(C)CC(C)(O)C#CC(C)(O)CC(C)C (stereo not given) | inactive | – |
| CC(C)c1cccc(C(C)C)c1N1C(=O)c2ccc(O)cc2C1=O | – | 1.77 µM (active) |
| O=C(CCCCCCCCc1cccnc1)N1CCC(C=C(c2ccccc2)c2ccccc2)CC1 | inactive | – |
| CCCCCCCCO | inactive | – |
| NC(=O)NO | inactive | – |
| O=C(O)CCN(C1(C(=O)NO)CCCC1)S(=O)(=O)c1ccc(Oc2ccc(F)cc2)cc1 | inactive | – |
| CC(O)CN(CCN(CC(C)O)CC(C)O)CC(C)O (stereo not given) | inactive | – |
| CC(C)=CCC/C(C)=C/CO | inactive | – |
| CC(C)CCCCCCCOC(=O)CCCCC(=O)OCCCCCCCC(C)C | inactive | – |
| O=P(OC(CCl)CCl)(OC(CCl)CCl)OC(CCl)CCl | inactive | – |
| Clc1nc(Cl)c(Cl)c(Cl)c1Cl | inactive | – |

| Compound | outcome | AC50 |
| --- | --- | --- |
| CC[C@H](C)C(=O)O[C@H]1C[C@@H](C)C=C2C=C[C@H](C)[C@H](CC[C@@H]3C[C@@H](O)CC(=O)O3)[C@H]21 | inactive | 84.3 µM (active) |
| Fc1ccccc1[C@@H](F)COC1CCC(Nc2ncnc3[nH]ncc23)CC1 (stereo not given in full) | inactive | – |
| CCOCCO | inactive | – |
| CC[C@H]1OC(=O)[C@H](C)[C@@H](O[C@H]2C[C@@](C)(OC)[C@@H](O)[C@H](C)O2)[C@H](C)[C@@H](O[C@@H]2O[C@H](C)C[C@H](N(C)C)[C@H]2O)[C@](C)(O)C[C@@H](C)C(=O)[C@H](C)[C@@H](O)[C@]1(C)O | inactive | – |
| Cc1ccc(N)cc1O | inactive | – |
| CCCC(=O)OCC | inactive | – |
| CC(C)=CCCC(C)CCO (stereo not given) | inactive | – |
| CC(C)=CCCC(C)=CC=O | inactive | – |
| C=CCCCCCCCCC(=O)O | inactive | – |
| CCN(C(=O)c1cc(C)cc(OC[C@H](C)Nc2ccncc2)c1)C(C)C | inactive | – |
| CCCN(C1CCN(C(=O)C2CCNCC2)CC1)[C@@H]1CCc2ccc(OC)cc2C1 | inactive | – |
| Cc1[nH]cnc1C[C@H]1CCc2c(C)c3ccccc3n2C1=O | inactive | – |
| CC(C)CCO | inactive | – |
| O=C(O)c1cc(N=Nc2ccc(S(=O)(=O)Nc3ccccn3)cc2)ccc1O | inactive | – |
| CCCCCCc1ccc(O)cc1O | inactive | 53.5 µM (active) and 42.9 µM (active) |
| CC(C)=CCC/C(C)=C\CO | inactive | – |
| Nc1nc2ncc(CNc3ccc(C(=O)N[C@@H](CCC(=O)O)C(=O)O)cc3)nc2c(=O)[nH]1 | inactive | – |
| O=C(O)c1cccc(N(Cc2cccnc2)c2ccc(OC(F)F)c(OC(F)F)c2)c1 | inactive | – |
| COC(=O)c1c(Cl)c(Cl)c(C(=O)OC)c(Cl)c1Cl | inactive | – |
